Test results taken from article PMC7862700, “An all-to-all approach to the identification of sequence-specific readers for epigenetic DNA modifications on cytosine”.

Assays:
Assay in all cases: DAPPL (digital affinity profiling via proximity ligation, sequencing); 10 mM Tris-HCl pH 7.5, 50 mM NaCl, 1 mM DTT, 4% glycerol, room temperature, 30 min; GST-TFs on glutathione beads, 16-mer random dsDNA library, 0.1% formaldehyde crosslink after washing; high values mean tight binding
Settings in all cases: protein: recombinant; tags: N-terminal GST; dsDNA, one strand shown
[1] = molecular target: T1, ERF (Homo sapiens, UniProt P50548 1-548)
T1 sequence: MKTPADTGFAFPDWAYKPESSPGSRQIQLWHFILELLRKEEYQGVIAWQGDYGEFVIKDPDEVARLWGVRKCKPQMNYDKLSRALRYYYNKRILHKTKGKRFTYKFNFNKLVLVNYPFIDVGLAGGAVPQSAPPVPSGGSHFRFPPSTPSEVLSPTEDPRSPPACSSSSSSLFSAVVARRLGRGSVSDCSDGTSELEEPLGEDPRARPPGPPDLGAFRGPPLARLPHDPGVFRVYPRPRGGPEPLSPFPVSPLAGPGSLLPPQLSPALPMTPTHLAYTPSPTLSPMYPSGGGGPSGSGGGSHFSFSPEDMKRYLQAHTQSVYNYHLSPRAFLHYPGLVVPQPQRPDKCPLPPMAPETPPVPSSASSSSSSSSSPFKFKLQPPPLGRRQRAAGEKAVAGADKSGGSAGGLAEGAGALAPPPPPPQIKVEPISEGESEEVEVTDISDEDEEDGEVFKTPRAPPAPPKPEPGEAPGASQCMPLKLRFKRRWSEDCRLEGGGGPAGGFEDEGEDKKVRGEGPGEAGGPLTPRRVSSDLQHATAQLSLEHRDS
In short: (§1)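 Binding signal is each hexamer's read frequency for a factor divided by its frequency in the tag-only sample. The factors were GST-fused human transcription factors from yeast, captured on glutathione beads, DNA-barcoded and pooled with that sample. Pools were incubated with 200 nmole of a random double-stranded 16-mer DNA library in Tris/NaCl/DTT/glycerol buffer at room temperature for 30 min, then washed, crosslinked with 0.1% formaldehyde, proximity-ligated with BsaI/T4 ligase (1 h, 37 °C), PCR-amplified and sequenced on an Illumina NextSeq500.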

[2] = molecular target: T2, ETV3L (Homo sapiens, UniProt Q6ZN32 1-361)
T2 sequence: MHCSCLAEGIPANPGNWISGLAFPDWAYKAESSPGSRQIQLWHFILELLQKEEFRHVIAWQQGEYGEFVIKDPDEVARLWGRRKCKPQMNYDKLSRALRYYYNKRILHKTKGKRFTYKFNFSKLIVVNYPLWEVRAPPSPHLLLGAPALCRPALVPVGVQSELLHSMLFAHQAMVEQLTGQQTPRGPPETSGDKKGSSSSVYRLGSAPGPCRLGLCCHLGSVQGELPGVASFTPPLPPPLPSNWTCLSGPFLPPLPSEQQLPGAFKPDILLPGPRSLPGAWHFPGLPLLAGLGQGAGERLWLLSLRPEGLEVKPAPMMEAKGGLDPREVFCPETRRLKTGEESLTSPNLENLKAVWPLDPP
In short: as §1

[3] = molecular target: T3, ETS2 (Homo sapiens, UniProt P15036 1-469)
T3 sequence: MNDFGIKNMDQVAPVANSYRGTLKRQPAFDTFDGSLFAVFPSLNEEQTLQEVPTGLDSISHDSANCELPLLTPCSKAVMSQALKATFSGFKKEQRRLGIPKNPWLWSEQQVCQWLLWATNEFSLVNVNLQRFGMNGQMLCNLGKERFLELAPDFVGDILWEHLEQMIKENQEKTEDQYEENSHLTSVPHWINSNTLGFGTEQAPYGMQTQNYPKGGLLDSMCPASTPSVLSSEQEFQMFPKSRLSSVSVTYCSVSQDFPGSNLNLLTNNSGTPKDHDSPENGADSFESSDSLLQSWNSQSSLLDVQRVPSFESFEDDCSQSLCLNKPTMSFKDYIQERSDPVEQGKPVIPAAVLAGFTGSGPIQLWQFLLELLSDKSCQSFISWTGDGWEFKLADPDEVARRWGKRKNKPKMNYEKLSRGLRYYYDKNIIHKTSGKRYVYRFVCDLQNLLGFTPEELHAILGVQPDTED
In short: as §1

[4] = molecular target: T4, SPDEF (Homo sapiens, UniProt O95238 1-335)
T4 sequence: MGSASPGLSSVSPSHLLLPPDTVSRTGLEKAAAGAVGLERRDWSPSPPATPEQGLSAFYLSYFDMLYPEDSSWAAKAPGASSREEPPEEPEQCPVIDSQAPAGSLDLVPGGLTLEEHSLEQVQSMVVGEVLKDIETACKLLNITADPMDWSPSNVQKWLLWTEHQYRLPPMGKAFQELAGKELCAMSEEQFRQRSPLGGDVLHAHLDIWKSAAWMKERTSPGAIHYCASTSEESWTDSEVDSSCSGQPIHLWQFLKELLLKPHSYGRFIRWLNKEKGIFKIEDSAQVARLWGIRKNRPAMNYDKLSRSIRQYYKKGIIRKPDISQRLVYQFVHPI
In short: as §1

[5] = molecular target: T5, ETV7 (Homo sapiens, UniProt Q9Y603 1-341)
T5 sequence: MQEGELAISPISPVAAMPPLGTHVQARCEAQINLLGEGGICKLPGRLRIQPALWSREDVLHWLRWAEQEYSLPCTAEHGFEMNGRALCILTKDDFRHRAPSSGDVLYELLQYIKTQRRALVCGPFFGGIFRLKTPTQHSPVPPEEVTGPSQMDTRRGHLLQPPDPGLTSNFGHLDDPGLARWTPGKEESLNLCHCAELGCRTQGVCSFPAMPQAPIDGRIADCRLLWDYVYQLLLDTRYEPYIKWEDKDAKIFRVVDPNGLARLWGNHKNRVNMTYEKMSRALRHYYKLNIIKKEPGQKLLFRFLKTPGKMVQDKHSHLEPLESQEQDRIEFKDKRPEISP
In short: as §1

[6] = molecular target: T6, ELF5 (Homo sapiens, UniProt Q9UKW6-2 1-255)
T6 sequence: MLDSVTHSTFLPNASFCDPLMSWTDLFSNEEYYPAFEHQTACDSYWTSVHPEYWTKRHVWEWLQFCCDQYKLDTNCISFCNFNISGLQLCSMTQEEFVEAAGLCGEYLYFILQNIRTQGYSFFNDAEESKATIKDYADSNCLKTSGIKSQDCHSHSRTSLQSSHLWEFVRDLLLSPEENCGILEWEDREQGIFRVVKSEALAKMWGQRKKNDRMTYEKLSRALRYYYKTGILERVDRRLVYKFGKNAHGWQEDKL
In short: as §1

[7] = molecular target: T7, ETV3 (Homo sapiens, UniProt P41162-2 1-143)
T7 sequence: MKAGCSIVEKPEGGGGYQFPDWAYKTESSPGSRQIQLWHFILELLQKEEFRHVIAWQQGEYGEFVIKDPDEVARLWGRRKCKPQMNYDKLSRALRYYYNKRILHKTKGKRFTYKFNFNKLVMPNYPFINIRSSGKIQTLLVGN
In short: as §1

[8] = molecular target: ETV6 (Homo sapiens, UniProt P41212 1-452)
In short: as §1

Sequence of ETV6 (P41212 whole entry): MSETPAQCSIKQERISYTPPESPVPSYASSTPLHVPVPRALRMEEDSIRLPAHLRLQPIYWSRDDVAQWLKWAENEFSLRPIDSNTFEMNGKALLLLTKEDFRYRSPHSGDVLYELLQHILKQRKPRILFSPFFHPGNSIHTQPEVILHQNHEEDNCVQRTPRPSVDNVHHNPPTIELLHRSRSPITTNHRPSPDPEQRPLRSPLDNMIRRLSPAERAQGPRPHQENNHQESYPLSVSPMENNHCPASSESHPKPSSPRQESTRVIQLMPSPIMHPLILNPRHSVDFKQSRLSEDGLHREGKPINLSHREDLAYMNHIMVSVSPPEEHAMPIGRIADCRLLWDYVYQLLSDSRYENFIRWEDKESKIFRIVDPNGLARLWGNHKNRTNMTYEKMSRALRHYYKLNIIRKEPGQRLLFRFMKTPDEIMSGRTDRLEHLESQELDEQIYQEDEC

Sequence | binding signal [1] | binding signal [2] | binding signal [3] | binding signal [4] | binding signal [5] | binding signal [6] | binding signal [7] | binding signal [8]
GTTGCT | 1.27 fold enrichment (6-mer frequency, TF over GST control) | 1.26 fold enrichment (6-mer frequency, TF over GST control) | 1.22 fold enrichment (6-mer frequency, TF over GST control) | 1.27 fold enrichment (6-mer frequency, TF over GST control) | 1.38 fold enrichment (6-mer frequency, TF over GST control) | 1.27 fold enrichment (6-mer frequency, TF over GST control) | 1.51 fold enrichment (6-mer frequency, TF over GST control) | 1.29 fold enrichment (6-mer frequency, TF over GST control)
CTTGGT | 1.34 fold enrichment (6-mer frequency, TF over GST control) | 1.47 fold enrichment (6-mer frequency, TF over GST control) | 1.45 fold enrichment (6-mer frequency, TF over GST control) | 1.51 fold enrichment (6-mer frequency, TF over GST control) | 1.49 fold enrichment (6-mer frequency, TF over GST control) | 1.37 fold enrichment (6-mer frequency, TF over GST control) | 1.34 fold enrichment (6-mer frequency, TF over GST control) | 1.44 fold enrichment (6-mer frequency, TF over GST control)
GAAATA | 1.45 fold enrichment (6-mer frequency, TF over GST control) | 1.48 fold enrichment (6-mer frequency, TF over GST control) | 1.51 fold enrichment (6-mer frequency, TF over GST control) | 1.52 fold enrichment (6-mer frequency, TF over GST control) | 1.6 fold enrichment (6-mer frequency, TF over GST control) | 1.73 fold enrichment (6-mer frequency, TF over GST control) | 1.54 fold enrichment (6-mer frequency, TF over GST control) | 1.75 fold enrichment (6-mer frequency, TF over GST control)
TTTAAA | 1.31 fold enrichment (6-mer frequency, TF over GST control) | 1.35 fold enrichment (6-mer frequency, TF over GST control) | 1.26 fold enrichment (6-mer frequency, TF over GST control) | 1.16 fold enrichment (6-mer frequency, TF over GST control) | 1.36 fold enrichment (6-mer frequency, TF over GST control) | 1.19 fold enrichment (6-mer frequency, TF over GST control) | 1.22 fold enrichment (6-mer frequency, TF over GST control) | 1.27 fold enrichment (6-mer frequency, TF over GST control)
GATGCT | 1.3 fold enrichment (6-mer frequency, TF over GST control) | 1.28 fold enrichment (6-mer frequency, TF over GST control) | 1.25 fold enrichment (6-mer frequency, TF over GST control) | 1.2 fold enrichment (6-mer frequency, TF over GST control) | 1.29 fold enrichment (6-mer frequency, TF over GST control) | 1.21 fold enrichment (6-mer frequency, TF over GST control) | 1.29 fold enrichment (6-mer frequency, TF over GST control) | 1.16 fold enrichment (6-mer frequency, TF over GST control)
TACCTA | 1.25 fold enrichment (6-mer frequency, TF over GST control) | 1.28 fold enrichment (6-mer frequency, TF over GST control) | 1.31 fold enrichment (6-mer frequency, TF over GST control) | 1.19 fold enrichment (6-mer frequency, TF over GST control) | 1.27 fold enrichment (6-mer frequency, TF over GST control) | 1.23 fold enrichment (6-mer frequency, TF over GST control) | 1.2 fold enrichment (6-mer frequency, TF over GST control) | 1.29 fold enrichment (6-mer frequency, TF over GST control)
CCTTGA | 1.27 fold enrichment (6-mer frequency, TF over GST control) | 1.17 fold enrichment (6-mer frequency, TF over GST control) | 1.2 fold enrichment (6-mer frequency, TF over GST control) | 1.33 fold enrichment (6-mer frequency, TF over GST control) | 1.14 fold enrichment (6-mer frequency, TF over GST control) | 1.37 fold enrichment (6-mer frequency, TF over GST control) | 1.19 fold enrichment (6-mer frequency, TF over GST control) | 1.23 fold enrichment (6-mer frequency, TF over GST control)
CTATCT | 1.42 fold enrichment (6-mer frequency, TF over GST control) | 1.39 fold enrichment (6-mer frequency, TF over GST control) | 1.39 fold enrichment (6-mer frequency, TF over GST control) | 1.3 fold enrichment (6-mer frequency, TF over GST control) | 1.4 fold enrichment (6-mer frequency, TF over GST control) | 1.3 fold enrichment (6-mer frequency, TF over GST control) | 1.28 fold enrichment (6-mer frequency, TF over GST control) | 1.32 fold enrichment (6-mer frequency, TF over GST control)
